Compound activity (PubChem BioAssay)
Only a selection was taken, and hits are over-represented in it overall.
nsP2pro primary = inhibitors of chikungunya virus nsP2 protease. Q8JUX6. FRET peptide cleavage, nsP2pro, fluorescence 1 h. Potency, µM (titrated, usually from 24.9 µM), for the others: at the highest dose activity change, negative = inhibition, actives largely listed as inhibitors. hit rate 1.1% among 31,000; further: nearly all actives have a fitted effect of over 60% in size
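FRET cleavage of 2.5 uM peptide 2 by 150 nM CHIKV protease domain at pH 8.0 (Tris, Tween 20). Compounds at 7 concentrations (up to 25 uM) preincubated 15 min. Fluorescence read after 1 h at room temperature.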
nsP2 cell sec = cell-based CHIKV nsP2 protease inhibition, secondary; Potency, µM (titrated, usually from 51.1 µM), inactives show at the highest dose activity change, negative = inhibition, usual class: inhibitors; cell-based CHIKV nsP2 protease reporter assay; hit rate 10% among 450; shares compounds with nsP2pro primary; further: nearly all actives have a fitted effect of over 70% in size
Target sequence (Q8JUX6 220-798 limits assumed): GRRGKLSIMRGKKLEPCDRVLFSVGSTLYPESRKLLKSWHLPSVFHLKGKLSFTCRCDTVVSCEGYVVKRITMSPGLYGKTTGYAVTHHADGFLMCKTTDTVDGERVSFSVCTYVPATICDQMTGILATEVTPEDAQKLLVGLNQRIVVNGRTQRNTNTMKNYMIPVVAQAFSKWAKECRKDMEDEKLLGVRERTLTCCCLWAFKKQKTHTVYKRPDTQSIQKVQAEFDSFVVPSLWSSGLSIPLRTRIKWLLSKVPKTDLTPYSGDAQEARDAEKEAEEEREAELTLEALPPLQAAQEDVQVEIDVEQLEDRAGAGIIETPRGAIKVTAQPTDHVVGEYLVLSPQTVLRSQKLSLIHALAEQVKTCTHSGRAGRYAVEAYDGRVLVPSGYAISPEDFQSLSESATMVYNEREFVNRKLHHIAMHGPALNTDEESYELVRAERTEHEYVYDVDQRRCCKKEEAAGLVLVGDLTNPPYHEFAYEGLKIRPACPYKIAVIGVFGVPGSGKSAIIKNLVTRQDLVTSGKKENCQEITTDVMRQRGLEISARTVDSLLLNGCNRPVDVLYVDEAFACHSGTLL
CHIKV NSP2 FL = selectivity test for CHIKV nsP2 protease inhibitors: full-length NSP2; shares compounds with nsP2pro primary; AID 1964101; Potency, µM (series often up to 50.7 µM), inactives show top-dose activity change, negative = inhibition, hits mostly inhibitors; hit rate 39% among 410; Full-length CHIKV NSP2 protease enzymatic counterscreen; further: nearly all actives have a fitted effect of over 65% in size
Furin counter = inhibits human furin in a CHIKV nsP2 protease selectivity counterscreen. shares compounds with nsP2pro primary. Recombinant human furin enzymatic counterscreen, fluorogenic substrate. Potency, µM (highest dose often 50.6 µM), without a hit: at the highest dose activity change, negative = inhibition, hits mostly inhibitors. hit rate 6% among 410. AID 1964102
nsP2 NS23 pep = nsP2pro inhibition on native NS2/3 peptide substrate; shares compounds with nsP2pro primary; Purified CHIKV nsP2 protease, endogenous NS2/3 peptide cleavage; Potency, µM (series often up to 51 µM), for inactives: top-dose activity change, negative = inhibition, usual class: inhibitors; hit rate 34% among 410; further: nearly all actives have a fitted effect of over 55% in size
Papain cs = selectivity counter-screen for CHIKV nsP2 protease inhibitors: papain; shares compounds with nsP2pro primary; purified papain protease activity, enzymatic inhibition; hit rate 5% among 410; Potency, µM (series often up to 51 µM), inactives show at the highest dose activity change, negative = inhibition, actives largely listed as inhibitors
nsP2pro confirm = CHIKV nsP2 protease inhibition, confirmatory qHTS; shares compounds with nsP2pro primary; CHIKV nsP2 protease enzymatic activity, qHTS; Potency, µM (highest dose often 25.5 µM), inactives show at the top dose activity change, negative = inhibition, hits mostly inhibitors; hit rate 43% among 410; further: nearly all actives have a fitted effect of over 75% in size
HCV NS3 counter = inhibits HCV NS3/4A protease in an nsP2pro selectivity counterscreen | shares compounds with nsP2pro primary | HCV NS3/4A protease biochemical counterscreen | Potency, µM (series often up to 50.9 µM), most hits filed as inhibitors | hit rate 20% among 410; further: nearly all actives have a fitted effect of over 55% in size
* = called active by the depositor; i = inactive; ? = inconclusive; [ ] = remark or other dose. The call rests on the fitted dose curve. On the % scale 0 is the no-effect control and ±100 the full control effect; potency means the concentration at half of the fitted maximal effect.

SMILES	nsP2pro primary	others
COc1ccc(-n2ncc3c2CCCC3NC(=O)c2cnc(C)cn2)cc1 (configuration not stated)	-7%
O=S(=O)(Nc1cccn2nc(C3CC3)nc12)c1cccnc1	?	nsP2 cell sec=-16%
CCC[C@@H](C(=O)O)N1C(=O)[C@@H]2C[C@@H]3CCCC[C@@H]3N2C(=O)[C@@H]1C	-16%
O=C(NCc1ccc(Cl)cc1)c1ccc2nnc(-c3cc[nH]c3)n2c1	3%
CC(C(=O)O)c1ccc(C(=O)c2cccs2)cc1 (configuration not stated)	-17%[39.2 µM]
C=C1C[C@]23C[C@@]1(O)CC[C@H]2[C@@]12C=C[C@H](O)[C@@](C)(C(=O)O1)[C@H]2[C@@H]3C(=O)O	-12%
COc1ccccc1NC(=O)C1=C(C)Nc2nc(-c3ccco3)nn2C1c1ccccc1F (configuration not stated)	?	nsP2 cell sec=19%
CC(=O)N1c2nc(-c3ccco3)nn2C2(CCCCC2)[C@@H]2CCCC[C@@H]21	-28%
CC(Nc1nc(-c2ccccc2C(F)(F)F)nc2ccccc12)c1ccc(-c2ccncc2)cc1 (configuration not stated)	0%
O=C(NCc1ccccc1)c1cnc2n1CCN(Cc1ccccc1)CC2	i
O=C(O)C(=O)Nc1cccc(-c2nn[nH]n2)c1	?	nsP2 cell sec=0%;CHIKV NSP2 FL=?;Furin counter=-7%;nsP2 NS23 pep=?;Papain cs=-6%;nsP2pro confirm=10µM*;HCV NS3 counter=?
CCS(=O)(=O)N1CCC([C@@H](C)n2c(C)c(C(=O)NCc3c(OC)cc(C)[nH]c3=O)c3ccccc32)CC1	-11%
O=C(c1cnccn1)N1C[C@@H]2OCC(=O)N(CC3CCCCC3)[C@@H]2C1	-29%[39.2 µM]
C=C1CC2C3(C)C(OC(C)=O)CC(=O)OC(C)(C)C3C(O)C(OC(C)=O)C2(C)C2C(=O)OC(C)C(=O)C12C (configuration not stated)	-14%[10 µM]
Cc1[nH]cnc1C[C@H]1CCc2c(C)c3ccccc3n2C1=O	?	nsP2 cell sec=-7%;CHIKV NSP2 FL=97%;Furin counter=-4%;nsP2 NS23 pep=-7%;Papain cs=-6%;nsP2pro confirm=53%;HCV NS3 counter=i
COC1(C[S@@](=O)c2ccccc2)CCN(CCc2c[nH]c3ccc(F)cc23)CC1	?	nsP2 cell sec=49%;CHIKV NSP2 FL=-9%;Furin counter=-2%;nsP2 NS23 pep=-18%;Papain cs=0%;nsP2pro confirm=-18%;HCV NS3 counter=i
O=C1Nc2ccccc2/C1=C/c1cc(Cl)c(O)c(Cl)c1	i
O=C(Nc1ccc([S+](=O)([O-])Nc2nccs2)cc1)c1ncn[nH]1	i
C=C(C)C(=O)OC1CC2(C)OC(=CC2=O)C(=C)CC2OC(=O)C(COC)C12 (configuration not stated)	4%
O=C(c1ccncc1)N1CCCC(CN2CCCC2)CC1 (configuration not stated)	-7%
CC(C)(C)CNc1ncnc2ccc(-c3ccc(C(=O)O)o3)cc12	i
Cn1c(=O)cc(SCC(=O)N2CCN(c3ccccc3F)CC2)c2ccccc21	-19%
Cc1cc(CC(C)C[Si](C)(O[Si](C)(C)C)O[Si](C)(C)C)c(O)c(-n2nc3ccccc3n2)c1 (configuration not stated)	2%[5.1 µM]
CCCCOC(=O)C(=O)Nc1cccc(-c2nn[nH]n2)c1	-1%
COc1cccc(-c2nc(-c3cccc(C(=O)O)c3)no2)c1	i
SMILES	nsP2pro primary	others
O=C(/C=C/c1ccc(O)c(O)c1)O[C@@H](C(=O)O)[C@@H](OC(=O)/C=C/c1ccc(O)c(O)c1)C(=O)O	40%
Cc1ccc(NC(=O)CSc2nc(-c3cccs3)nc3cc(=O)[nH]n23)cc1C	-7%
Cc1ccc(C)c(SC2=CS(=O)(=O)c3ccccc32)c1	i
COc1cccc(CNc2ccc([S+](=O)([O-])Nc3cc4ccccc4s3)cc2)c1O	-67%
Cc1cc(CCCOc2c(C)cc(-c3noc(C(F)(F)F)n3)cc2C)on1	?	nsP2 cell sec=-7%;CHIKV NSP2 FL=21%;Furin counter=-17%;nsP2 NS23 pep=0%;Papain cs=-9%;nsP2pro confirm=-14%;HCV NS3 counter=i
C=C1CC23CC1CCC2C12OC(=O)C(C)(C(O)C(O)C1O)C2C3C(=O)O (configuration not stated)	?	nsP2 cell sec=3%[33.5 µM];CHIKV NSP2 FL=?;Furin counter=-4%[33.5 µM];nsP2 NS23 pep=-22%[33.5 µM];Papain cs=-11%[33.5 µM];nsP2pro confirm=?;HCV NS3 counter=i
O=C1Nc2ccccc2CC12CCN2Cc1ccc(OC(F)(F)F)cc1 (configuration not stated)	2%
CCOC(=O)C1(Cc2ccccc2)CCNCC1	-4%
Cc1cnc(C2CCOCC2)n1CC1CCN(C(=O)c2cccnc2)CC1	-4%
Cc1cncc(NC(=S)N2CCN(c3cccc(C(F)(F)F)c3)CC2)c1	0%
O=C(NCc1cccs1)c1cc2nc(-c3ccco3)cc(C(F)(F)Cl)n2n1	5.6µM*	nsP2 cell sec=14%;CHIKV NSP2 FL=-3%;Furin counter=-16%;nsP2 NS23 pep=-19%;Papain cs=-2%;nsP2pro confirm=-16%;HCV NS3 counter=i
O=S(=O)(c1ccc(Cl)cc1)N1CCN(c2ccnc3cc(Cl)ccc23)CC1	6%
CC1(C)Oc2ncnc(N)c2N=C1c1ccc(C23CCC(CC(=O)O)(CC2)CC3)cc1	-8%
Cc1cc(NC(=O)Nc2nnc(-c3cccnc3)s2)ccc1Br	3%
Cc1cc(C)nc(NC(=S)N2CCN(c3ccc(C(F)(F)F)cc3[N+](=O)[O-])CC2)c1	0%
COc1ccc(F)cc1-c1cccc(C(=O)NCC(=O)NCc2cccs2)c1	-1%
O=c1cc(-c2ccc(O)c(O)c2)oc2c([C@@H]3O[C@H](CO)[C@@H](O)[C@H](O)[C@H]3O)c(O)cc(O)c12	-3%
Cc1cc(C)n2ncc(C(=O)NC3CCC(C(C)(C)C)CC3)c2n1 (configuration not stated)	-5%
COC(=O)NC(C(=O)N1CCCC1c1nc2cc(F)c(C3CCC(c4cc5[nH]c(C6CCCN6C(=O)C(NC(=O)OC)C(C)OC)nc5cc4F)N3c3cc(F)c(N4CCC(c5ccc(F)cc5)CC4)c(F)c3)cc2[nH]1)C(C)OC (configuration not stated)	17%
